From PubChem BioAssay AID2284082 (EPA ToxCast) come the findings set out here.

Results filed as inconclusive are left out. The source made the active and inactive calls. The calls were made as follows: active = hit-call score of the fitted dose curve at least 0.9, where 1 is the maximum; inconclusive = response in the unintended direction; inactive = score below 0.9.

human Akt2 (PKBbeta) AGC Kinase, AKT2 (gene 208), sequence (P31751 whole entry, looked up): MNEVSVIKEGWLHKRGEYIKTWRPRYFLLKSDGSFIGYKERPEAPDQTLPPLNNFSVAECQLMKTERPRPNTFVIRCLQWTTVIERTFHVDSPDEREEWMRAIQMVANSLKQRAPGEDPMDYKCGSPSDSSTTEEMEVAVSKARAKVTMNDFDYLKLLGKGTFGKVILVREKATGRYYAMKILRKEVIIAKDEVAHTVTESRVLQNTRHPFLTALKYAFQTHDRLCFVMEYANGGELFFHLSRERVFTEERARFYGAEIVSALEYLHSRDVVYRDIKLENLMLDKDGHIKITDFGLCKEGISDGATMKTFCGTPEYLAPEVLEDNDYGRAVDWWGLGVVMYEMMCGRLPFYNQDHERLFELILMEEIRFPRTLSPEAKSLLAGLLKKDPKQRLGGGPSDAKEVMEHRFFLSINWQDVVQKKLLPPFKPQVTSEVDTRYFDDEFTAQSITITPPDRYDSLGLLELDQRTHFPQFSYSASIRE

This test has as its target human Akt2 (PKBbeta) AGC Kinase, AKT2 (gene 208) (UniProt P31751). The test is described as follows: ERF_FR_ENZ_hAKT2: Eurofins (ERF) Enzymatic Radiometric [Km ATP] KinaseProfiler LeadHunter Assay for human Akt2 (PKBbeta) AGC Kinase. As for the experimental part: ERF_FR_ENZ_hAKT2 is a biochemical, single-readout assay that uses extracted gene-proteins in a cell-free assay. Measurements were taken 0.5 hour after chemical dosing in a 96-well plate. See Akt2 (PKBbeta) Human AGC Kinase Enzymatic LANCE Assay [Km ATP], Cerep.ERF_FR_ENZ_hAKT2 is an assay component calculated from the ERF_FR_ENZ_hAKT2 assay. It is designed to measure enzyme activity using a type of enzyme reporter as detected by fluorescence intensity with LANCE technology.Data from the assay component ERF_FR_ENZ_hAKT2 was analyzed at the assay endpoint, ERF_FR_ENZ_hAKT2, in the positive analysis fitting direction relative to DMSO as the negative control and baseline of activity. Using a type of enzyme reporter, loss-of-signal activity can be used to understand changes in enzymatic activity as they relate to gene AKT2. To generalize the intended target to other relatable targets, this assay endpoint is annotated to the kinase intended target family, where the subfamily is serine/threonine kinase.
PKBb (h) is incubated with 8 mM MOPS pH 7.0, 0.2 mM EDTA, 30 uM […], 10 mM MgAcetate and [g- 33P]-ATP (specific activity and concentration as required). The reaction is initiated by the addition of the Mg/ATP mix. After incubation for 40 minutes at room temperature, the reaction is stopped by the addition of phosphoric acid to a concentration of 0.5%. […]
As to `Oc1ccc(O)cc1`, the call was inactive.
